Measured values: PubChem BioAssay (NCATS)
Inconclusive results are not listed. Entries that show only a call come without a potency. Calls of active or inactive are those of the source. The call rests on the fitted dose curve; in most records, active means well fitted curve in the direction sought with a large enough effect; inconclusive means small, poorly fitted or top-dose-only effect, or another doubt; inactive means no such curve, though single readings can be large; an effect the other way counts as inactive or inconclusive.

Columns and labels:
[1] = molecular target: Aldehyde dehydrogenase, mitochondrial (Homo sapiens) (UniProt P05091); test: qHTS for Inhibitors of the Aldehyde Dehydrogenase Family (ALDH2) Primary screen (AID 2061308); further: nearly all actives have a fitted effect of over 55% in size
[2] = molecular target: Retinaldehyde dehydrogenase 3 (Homo sapiens) (UniProt P47895); test: qHTS for Inhibitors of the Aldehyde Dehydrogenase Family (ALDH1A3) Primary screen (AID 2061315)

SMILES | Potency [1] | Potency [2]
CCN(CC)CCn1c(-c2ccccc2)nc2c(NCCO)nc(C)nc21 | inactive | inactive
C=C(C)C(=O)OC1[C@@H]2C(=C)C(=O)O[C@@H]2C[C@@H](C)[C@@H]2C=CC(=O)[C@@]12C (stereo partly specified) | inactive | inactive
COc1ccc(Cn2ncc3c4sc(C)cc4n(C)c3c2=O)cc1F | inactive | inactive
Cc1ccc(OCCn2c(CCNC(=O)c3ccsc3)nc3ccccc32)cc1 | inactive | inactive
Cc1cc2c(s1)c1cnn(Cc3c(F)cc(F)cc3F)c(=O)c1n2C | inactive | inactive
CC(C)c1ccccc1-c1ncc(N)c(NCc2ccc(-c3cccnc3)cc2)n1 | inactive | inactive
COc1cccc(C2c3c(ncn(-c4ccc(F)cc4)c3=N)Oc3ccc4ccccc4c32)c1 (stereo unspecified) | inactive | inactive
Cc1ccc(-c2ccc(=O)n(CC(=O)N(C)C3CCCCCC3)n2)cc1 | inactive | inactive
N#Cc1ccc(-c2csc(N3CCC(C(N)=O)CC3)n2)cc1 | inactive | inactive
CNc1oc(-c2ccc(F)cc2)nc1C#N | inactive | inactive
CC(C)(C)c1ccccc1Nc1nc(C#N)nc(NC2CCCC2)n1 | inactive | inactive
Cc1ccc2oc(NC3=NC4(CCCC4)C4=C(CCCC4=O)N3)nc2c1 | inactive | inactive
COCCNc1nc(C)nc2c1nc(-c1ccccc1)n2CCCN1CCCCC1C (stereo unspecified) | inactive | inactive
N#Cc1nc(-c2cccc3ccccc23)oc1NC1CNC1 | inactive | inactive
O=S(=O)(c1ccc2c(c1)OCCO2)N1CCN(S(=O)(=O)c2ccc(Cl)cc2F)CC1 | inactive | inactive
O=C(Nc1ccc(Cl)cc1)Nc1cccc(-c2cccc(N3CCCC3)n2)c1 | inactive | inactive
Cc1cc(C)nc(NC(=S)N2CCN(c3ncc(Cl)cc3Cl)CC2)c1 | inactive | inactive
O=C(O)c1ccc(O)c2ncc(N3CCCCC3)cc12 | inactive | inactive
O=C(Nc1ccc(S(=O)(=O)Nc2nccs2)cc1)c1cccc2ccccc12 | inactive | inactive
Cn1nnnc1Sc1ncnc2scc(-c3cccc(Cl)c3)c12 | inactive | inactive
O=C1Nc2ccccc2C1Cc1cc(Cl)c(O)c(Cl)c1 (stereo unspecified) | inactive | inactive
N#Cc1c(-c2cccc(C(F)(F)F)c2)no[n+]1[O-] | inactive | inactive
C=CC(C)(C)c1[nH]c2ccccc2c1C[C@@H]1NC(=O)[C@H](C)NC1=O | inactive | inactive
